± gives the standard deviation of the averaged measurements. Over roughly 25,000 sequences, “ln(normalized median fluorescence intensity)” has its median near 7.9; the highest 2% begin near 11. Shown is part of a subset that was picked to be rich in the highest values.
test system: PfAP2-I AP2 domain 3 (GST-tagged); test: gcPBM binding intensity (ln(normalized median fluorescence intensity)); higher = stronger DNA binding
Outline: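 In this array assay, P. falciparum DNA-binding domains with a GST tag, expressed in E. coli, were applied for 1 h to primer-extended double-stranded 36-bp intergenic genomic probes and negative controls on an Agilent 4 × 180k array. Bound protein was visualised with Alexa488 anti-GST antibody at 488 nm. Binding intensity is the highest Masliner-normalised natural-log median intensity across replicate spots of either probe orientation.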

Row | Sequence | gcPBM binding intensity (ln)
1 | TAATGGAAACCATTTATTTTCTGCAATATATTTTTT [CACACA_negctrl_site1653] | 7.67 ± 0.35
2 | GATACATAGAAACACACACACATACATATATACATA [CACACA_site3438] | 8.01 ± 0.4
3 | TAATAATCAAGTTAACGTACAAAATCATCTATAGAA [XGTACX_site5921] | 8.03 ± 0.13
4 | TAATGGATTATACGTGCACACATATATACAAATAAA [CACACA_site8116] | 10.97 ± 0.035
5 | TTGTGTAAATGTTAAGTGCATTTGGTAAAATATAAA [GTGCAC_site9699] | 9.51 ± 0.11
6 | AACAATTATTTATCTACACACTTTTATGTTATTTAC [CACACA_site9] | 7.88 ± 0.67
7 | AATACATGAATATGTAGTACAGAAAAAAAAAATATA [XGTACX_site1945] | 7.89 ± 0.6
8 | TTGTTGTGTATTATCGTGCACATAATATAAAAGATT | 11.11 ± 0.078
9 | AATTTTCATTTTAGAAGTACACACAAAAAATAAAAT [XGTACX_site4426] | 8.13 ± 0.22
10 | ATTATATACATATATGCACACAAAAAAATATATATT [CACACA_site8508] | 9.04 ± 0.12
11 | AAATATTATAGCACCACACACTTATTTTATATATAT [CACACA_site5281] | 10.8 ± 0.86
12 | AATTAATGGTTAAAGGTGCACAATACATATATTACA [GTGCAC_site9943] | 11.32 ± 0.035
13 | TATTTTTATTATATGGTGCATATATACATACATATA | 10.7 ± 0.79
14 | TATATTTATAAATGAACACACACGCAATTTGAATCG [CACACA_site3370] | 7.89 ± 0.49
15 | ATATATATATATATGGTGCATGAAAATTTACTTTGA | 10.11 ± 0.085
16 | TATAGATACACTTTGTGTACATAAAAATTGTATTAA [XGTACX_site7137] | 7.66 ± 0.29
17 | CATTTTATAAAAAGCACACATATAGTTATATGCACA [CACACA_site3691] | 10.7 ± 0.91
18 | ATATTTCTGTGTGGATGTACATTATTAGCAGGCTTT [XGTACX_site6496] | 8.12 ± 0.73
19 | ATAACTTTTTAAAAGACACACATAAGAAAAACAAAA [CACACA_site723] | 8.08 ± 0.64
20 | AATTAAATTACTTATACACACATAAAATGTCTGTAT [CACACA_site997] | 7.76 ± 0.34
21 | AGTACATTTTTTTTAATAGGAAAAAAAATATTTATT [TGCATGCA_negctrl_site575] | 7.66 ± 0.57
22 | TATATTAACAAAATGGTGCAATAATTTCTATATTGT [GTGCAC_site9430] | 11.2 ± 0.54

Row | Sequence | gcPBM binding intensity (ln)
23 | TGTGTATATAAATAATGTACATATATATTTTTTTAT [XGTACX_site7341] | 7.79 ± 0.22
24 | AAGGAGAAATATTGCACACGTGCAAAATGGTATGAG [CACACA_site259] | 11.1 ± 0.35
25 | TTTTTGTTATTTTTAGTGCACATTTAAGGGTGTATT | 11.4 ± 0.53
26 | GATAATGAATGATGCACACTAAAAATATTCTACAAC [CACACA_site3622] | 8.66 ± 0.16
27 | TTAACATACACTCTAGTGCATATATATAACAAAATA [GTGCAC_site9724] | 10 ± 0.17
28 | TTTCCAATTAGTTTTGCATGTTGAAAAAATGTTGGA [TGCATGCA_site1035] | 7.71 ± 0.52
29 | TATATAGAAAACAAGGCATGCAAATAACAAATTGTG [TGCATGCA_site473] | 8.32 ± 0.91
30 | TAAGTAATAGTTTGTGCACACTCAAGTATATCATAT [CACACA_site4035] | 10.8 ± 0.28
31 | ATTATTTAAATGGATGCACACATGCATTAAATAAAA [CACACA_site5831] | 8.99 ± 0.82
32 | TGGTATATTATTTTTTGTACACATAAATGAAACATT [XGTACX_site5345] | 8.04 ± 0.22
33 | AAATGTGCATTATGTTGTACAGTCGAAATTTTTTTT [XGTACX_site3812] | 11.1 ± 0.62
34 | TATAATTTTTTTTGGGTGCTTGGGTAAATTTTATTA | 8.34 ± 0.42
35 | TTACAAGTAAAAGGTACACACATTATATATACAAAT [CACACA_site8290] | 7.97 ± 0.55
36 | GTTATATTTAAAATAGTGCAATAAAAATAATAATAT | 11.4 ± 0.67
37 | ATATATATATATATATGTACTTATAAGGTATATTTA [XGTACX_site3327] | 9.35 ± 0.52
38 | TTTTTATATGCGTATTGTACATTATACATATATATA [XGTACX_site6786] | 7.97 ± 0.38
39 | TATACAACTTTATGAAGTACAAAAAGTTCTATATAT [XGTACX_site3866] | 7.52 ± 0.44
40 | GTCATCAAGTATTAAGTGCATTAAAAATAAAATATA | 11.3 ± 0.62
41 | ACTTAATTTTTTTATTGTACATGTAAATGAGGGAAA [XGTACX_site6305] | 8.25 ± 0.26
42 | TTGAAAAATGAGCACACACACAAATACATACATATT [CACACA_site3231] | 7.97 ± 0.36
43 | TTTAATTTTCGGTGTGCACACAACTATGAGTTTTTA [CACACA_site3034] | 9.565 ± 0.035
44 | ACAAAATTTACAAAATGTACAAAATTTACAAAGTAT [XGTACX_site6463] | 7.54 ± 0.56

Row | Sequence | gcPBM binding intensity (ln)
45 | AAAGAATTATATAAGGTGCACGAATGTTTCTTTAAT | 10.96 ± 0.035
46 | AAAGTATATAGGATACGTACATACATAAATAAATAA [XGTACX_site8216] | 7.84 ± 0.73
47 | TGATTCTAACTTATGGTGCAACATTATGGACACCGT | 10.3 ± 0.35
48 | GCATGCACGGAAAAAAGTACATATATAAATTTGGTT [XGTACX_site3393] | 8.2 ± 0.52
49 | TGAAATAAATAATGCACACTCTACAGATATACGTAT [CACACA_site5270] | 11.1 ± 0.66
50 | ATATATATTTTTTAAACACACACATAAATATTTGTG [CACACA_site8936] | 7.97 ± 0.38
51 | AAAATTATAATAATATGTACTTAAAAAATTTATATA [XGTACX_site632] | 7.54 ± 0.2
52 | ATTTAATGTATTTTGCGTACGAATTATTTTATTTCA [XGTACX_site7331] | 7.93 ± 0.49
53 | ATAAAGAATATAAATACACACTTAAATATAGATTAT [CACACA_site7804] | 7.6 ± 0.45
54 | TATAATAATATTATAGTGCATATTATTTATATATAA [GTGCAC_site9820] | 9.72 ± 0.16
55 | AAAAAAAAAAAAAATATACACACTAATATATTTTTT [CACACA_site815] | 7.98 ± 0.54
56 | CTATTATCGGTTCCTACACACAAATATATATGTCTA [CACACA_site3579] | 8.1 ± 0.57
57 | CTCTATAAATGCTGCACACACATTTAATTATTTAAG [CACACA_site2582] | 9.045 ± 0.064
58 | TAAAATAAATTGTGCACACATATTTATAAATATGAA [CACACA_site2331] | 11.3 ± 0.35
59 | ATAAATAATTATATATGTACACATTATGAATGGATA [XGTACX_site8336] | 7.78 ± 0.4
60 | AAAATAAATAAAAAAAGTACATATATAATTTATAAA [XGTACX_site2411] | 7.75 ± 0.39
61 | AGAATTAAAATAAAGGTGCATTTTTTTGTTTCATGT | 9.94 ± 0.23
62 | TATATATATATATATTGTACACATTGTGTTTAAATA [XGTACX_site5104] | 9.43 ± 0.44
63 | AAAAGAAAATATATGTGTACTAAAATATATATATAT [XGTACX_site3817] | 9.455 ± 0.021
64 | TTTGATAAATTATACACACACAATATATATAAAATA [CACACA_site2023] | 7.72 ± 0.51
65 | ATATAGAAAATGCATACACACTTTATAAATATATTT [CACACA_site6553] | 7.92 ± 0.53
66 | ATATATATATATATTGTGCACAAAAAAAAATAAGCA | 11.2 ± 0.15

— the supplement of paper PMC11417369
